Screens as filed in PubChem.
Shown are actives, neighbours in structure and some others; about 3% of the full set was active somewhere.
OvCa metastasis = ovarian cancer metastasis inhibition, 3D TME model; AID 1963576; Potency, µM (top dose mostly 45.8 µM), most hits filed as inhibitors; actives 0.1% (n = 46,000); SKOV3ip1-GFP adhesion/invasion on 3D omental model, fluorescence; further: nearly all actives have a fitted effect of over 65% in size
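qHTS, 4-pt dose (0.36-46 umol/L); SKOV3ip1-GFP, 1,200 cells/well, no FBS; primary omental fibroblast/mesothelial co-culture 48 h pre-grown; 2 h RT + 16 h 37 C; PBS wash, 4% PFA; GFP count 488/509 nm.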
pS6 MEF inh = inhibitors of mTORC1 signaling in Tsc2-/- p53-/- MEF cells; Tsc2-/- p53-/- MEF, phospho-rpS6 immunofluorescence/PI, 24 h; Potency, µM (titrated, usually from 38.3 µM), most hits filed as inhibitors; actives 0.78% (n = 44,000); AID 493208; further: nearly all actives have a fitted effect of over 50% in size
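Tsc2-/-, p53-/- MEFs (empty-vector stable line) in DMEM + 10% FBS were treated with compounds 24 h at 37 degree Celsius, fixed, and immunostained for phospho-rpS6 (Alexa-488) with propidium iodide counterstain. Laser-scanning cytometry gave % positive cells, normalized against 7.5 nM rapamycin and DMSO.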
S16 F2sN tox = S16 Schwann cell cytotoxicity; S16 Pmp22-F2sN Schwann cells viability, CellTiter-Glo, 24 h; Potency, µM (doses to about 57.5 µM), actives largely listed as cytotoxic; actives 0.48% (n = 43,000); AID 1508642; further: nearly all actives have a fitted effect of over 65% in size
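Viability was measured by CellTiter-Glo luminescence (15 min, room temperature). This followed 24 h at 37 °C of compound exposure (23 nL pin transfer) in S16 Pmp22-F2sN Schwann cells, 500-1,000 per well.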
p53null 39C kill = kills p53 null cells at the nonpermissive temperature; H1299 p53-null (neo) cells, 39C, ATPlite viability, 24 h; Potency, µM (top dose mostly 46.1 µM), actives largely listed as cytotoxic; actives 0.97% (n = 55,000); further: nearly all actives have a fitted effect of over 50% in size
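Temperature-shift cytotoxicity format: compound titrations on p53-null or A138V-expressing H1299 cells held 24 hr at 39C, cell ATP then measured, AC50 from Hill model.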
p53null 32C tox = kills p53 null cells at the permissive temperature | H1299-neo p53 null cells, ATP luminescence, 24 h, 32C | Potency, µM (highest dose often 46.1 µM), actives largely listed as cytotoxic | actives 0.62% (n = 55,000) | AID 903; further: nearly all actives have a fitted effect of over 55% in size
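ATP-content luminescence in p53-null H1299-neo cells after 24 h compound exposure (up to 46 uM) at 32C permissive temperature; 0% and 100% killing set by DMSO and 100 uM tamoxifen; Hill-equation AC50.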
PMP22 txn prim = PMP22 gene transcription modulation; S16 Pmp22-F2sN Schwann cells, FLuc/NLuc coincidence luminescence, 24 h; Potency, µM (doses to about 57.5 µM), usual class: inhibitors; actives 2% (n = 43,000); active means clear falling dose curves in both reporters; inconclusive means both reporters move, but less clearly or upward; inactive means either reporter flat; the % is the NLuc reporter signal
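Rat S16 Pmp22-F2sN cells, 500-1,000/well in phenol red-free DMEM + 10% FBS, compound-treated 24 h (37C, 5% CO2). Luminescence: FLuc read, Stop&Glo added, NLuc read.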
NLuc saturating = counter-screen for PMP22 expression modulators: NanoLuc inhibition, saturating substrate. shares compounds with PMP22 txn prim. Secreted NLuc enzyme (filtered S16 cell medium), Nano-Glo luminescence. Potency, µM (series often up to 57.5 µM), actives largely listed as inhibitors. actives 4% (n = 690)
NLuc Km ctr = NanoLuc inhibition at Km substrate, PMP22 artifact check | shares compounds with PMP22 txn prim | Potency, µM (top dose mostly 57.5 µM), hits mostly inhibitors | actives 5% (n = 690) | secreted NLuc enzyme, coelenterazine luminescence, Km conditions
FLuc counter = firefly luciferase enzyme inhibition artifact for PMP22 screen; shares compounds with PMP22 txn prim; purified P. pyralis FLuc, luminescence, 10 min; Potency, µM (top dose mostly 57.5 µM), hits mostly inhibitors; 690 tested, under 10 active; AID 1508640
Target sequence (P08659 whole entry, looked up): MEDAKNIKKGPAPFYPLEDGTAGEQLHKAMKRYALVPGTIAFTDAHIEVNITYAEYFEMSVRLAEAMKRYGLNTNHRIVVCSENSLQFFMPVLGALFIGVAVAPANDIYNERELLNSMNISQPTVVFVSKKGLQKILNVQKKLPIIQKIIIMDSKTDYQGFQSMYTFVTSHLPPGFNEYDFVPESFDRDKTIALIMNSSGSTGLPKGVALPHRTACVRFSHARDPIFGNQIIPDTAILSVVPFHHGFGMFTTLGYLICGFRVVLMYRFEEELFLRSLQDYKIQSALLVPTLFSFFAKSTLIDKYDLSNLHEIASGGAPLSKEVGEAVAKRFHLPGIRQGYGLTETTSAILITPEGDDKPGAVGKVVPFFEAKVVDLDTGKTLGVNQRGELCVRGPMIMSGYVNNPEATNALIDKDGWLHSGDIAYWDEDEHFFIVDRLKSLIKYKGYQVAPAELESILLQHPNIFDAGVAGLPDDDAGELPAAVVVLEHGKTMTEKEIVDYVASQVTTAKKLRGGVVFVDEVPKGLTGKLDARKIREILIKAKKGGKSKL
S16 F2sN tox cnf = confirmation of cytotoxicity in S16 Pmp22-F2sN Schwann cells (luciferase reporters placed in the Pmp22 gene) | shares compounds with PMP22 txn prim | S16 Schwann cells viability, CellTiter-Glo ATP luminescence, 24 h | Potency, µM (highest dose often 57.5 µM), hits mostly cytotoxic | actives 7% (n = 690) | AID 1508641
PMP22 txn cnf = confirmation of modulators of PMP22 gene transcription in S16 cells | Potency, µM (titrated, usually from 57.5 µM), hits mostly inhibitors | AID 1508646 | actives 22% (n = 690) | shares compounds with PMP22 txn prim | S16 Schwann cells Pmp22-F2sN, dual luciferase, 24 h; active means clear falling dose curves in both reporters; inconclusive means both reporters move, but less clearly or upward; inactive means either reporter flat; the % is the FLuc reporter signal
PMP22 HiBiT cnf = rat PMP22 protein level modulation, confirmatory; shares compounds with PMP22 txn prim; S16 Schwann cells Pmp22-HiBiT, luminescence, 48 h; Potency, µM (series often up to 27.9 µM), hits mostly inhibitors; 95 tested, under 10 active
Target sequence (P25094 whole entry, looked up): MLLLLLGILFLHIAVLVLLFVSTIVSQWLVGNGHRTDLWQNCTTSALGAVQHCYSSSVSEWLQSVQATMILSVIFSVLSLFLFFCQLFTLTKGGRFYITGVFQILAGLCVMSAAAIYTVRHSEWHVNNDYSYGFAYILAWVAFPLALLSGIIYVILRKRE
Numbers stand for hits; . = inactive; ? = inconclusive; / = not tested or not shown. Unless noted, the call rests on the fitted dose curve; in most records, active means well fitted curve in the direction sought with a large enough effect; inconclusive means small, poorly fitted or top-dose-only effect, or another doubt; inactive means no such curve, though single readings can be large; an effect the other way counts as inactive or inconclusive.

SMILES	OvCa metastasis	pS6 MEF inh	S16 F2sN tox	p53null 39C kill	p53null 32C tox	PMP22 txn prim	NLuc saturating	NLuc Km ctr	FLuc counter	S16 F2sN tox cnf	PMP22 txn cnf	others
COc1nccc(-c2c(-c3ccc(F)cc3)ncn2C2CCNCC2)n1	.	/	/	/	/	/	/	/	/	/	/
COc1ccc(Nc2ncc(C(=O)N3CCN(c4cccc(Cl)c4)CC3)c3ccccc23)cc1	.	.	.	.	.	14µM	?	.	.	.	?
O=C(Nc1nnc(-c2cc(Cl)ccc2Cl)o1)c1ccc2c(c1)OCCO2	.	?	.	.	.	.	/	/	/	/	/
CC(=O)N1c2ccc(S(=O)(=O)NCC3CCC(C(=O)Nc4ccccc4C)CC3)cc2CC1C (stereo unspecified)	.	.	.	.	.	.	/	/	/	/	/
COc1ccc2[nH]cc(CCNC(=O)Nc3ccccc3)c2c1	.	.	.	.	.	.	/	/	/	/	/
Cc1ccc2nc(-c3ccc(NC(=O)C(F)(F)F)cc3)sc2c1	.	.	.	1.3µM	2µM	.	/	/	/	/	/
COc1c(Cl)cc(Cl)cc1/C=C(\C#N)c1nc2ccccc2[nH]1	.	.	?	.	.	11.3µM	?	?	.	.	?
O=C(Nc1nc2cccc(-c3ccc(CN4CCS(=O)(=O)CC4)cc3)n2n1)C1CC1	.	/	/	/	/	/	/	/	/	/	/
COc1ccc(C)cc1NS(=O)(=O)c1ccc(-c2cnc(C3CC3)o2)cc1	.	.	?	?	.	5.55µM	.	?	.	.	?	PMP22 HiBiT cnf=?
Cc1ccc(-n2nc3c(N4CCC(C(=O)NCCc5ccccc5C)CC4)nnc(C)c3c2C)cc1	?	.	?	.	.	9.46µM	.	.	.	24.3µM	?
CCc1ccc(-n2c(SCc3cccc(F)c3)nc3[nH]ncc3c2=O)cc1	.	.	?	.	.	15.8µM	.	?	.	?	?
O=C(CCS(=O)(=O)c1nc(-c2cccs2)cc(C(F)(F)F)n1)Nc1ccc(F)c(Cl)c1	?	.	?	?	.	15µM	.	?	.	?	13µM	PMP22 HiBiT cnf=?
Cc1c(CN2CCN(S(C)(=O)=O)CC2)sc2c(N3CCOCC3)nc(-c3cnc(N)nc3)nc12	.	/	/	/	/	/	/	/	/	/	/
CC(C)n1nc(-c2ccc3oc(N)nc3c2)c2c(N)ncnc21	.	/	/	/	/	/	/	/	/	/	/
Cc1cccc(/C=C(\C#N)c2nc3ccccc3c(=O)[nH]2)c1	.	.	.	.	.	11.2µM	?	?	.	?	.
Cc1ccc(NC(=O)c2ccc3c(=O)n4nc(Nc5ccccc5C)sc4nc3c2)cc1C	.	.	.	?	.	9.5µM	.	?	.	27µM	13µM
Oc1ccc(OCc2ccccc2)cc1	.	/	/	/	/	/	/	/	/	/	/
CCOc1ccc(N2CC(c3nc4ccccc4n3CCC3CCCCC3)CC2=O)cc1 (stereo unspecified)	.	.	.	.	.	?	/	/	/	/	/
COCCOc1ccc2c(c1)ncn2-c1ccc2cccc(N3CCC(N)CC3)c2n1	.	/	/	/	/	/	/	/	/	/	/
O=C(NCCc1ccccc1Cl)C1CCN(c2nc3ccccc3nc2C(F)(F)F)CC1	.	.	?	.	.	9.46µM	.	.	.	.	.
CC1CCN(C(=O)CSc2nnc(NC(=O)Nc3ccccc3)s2)CC1	.	.	.	.	.	19µM	?	?	?	?	.
CCN1C(=O)c2ccccc2S(=O)c2ccc(C(=O)N3CCN(c4cccc(Cl)c4)CC3)cc21 (stereo unspecified)	.	.	.	.	.	18µM	3.9µM	3.4µM	.	.	?
CCn1cc(C(=O)NCCc2ccc(OC)c(OC)c2)c(=O)c2cc(S(=O)(=O)N3CCCCCC3)ccc21	.	.	?	.	.	?	?	?	.	.	.
Cn1c(=O)c2c(nc(NCc3ccccc3)n2Cc2ccc(Cl)c(Cl)c2)n(C)c1=O	.	.	.	.	?	14µM	.	?	.	.	?
Cc1ccc(C)c(NC(=O)C2CCCN(S(=O)(=O)c3c(C)noc3/C=C/N(C)C)C2)c1 (stereo unspecified)	.	.	.	.	.	?	?	?	.	.	.
SMILES	OvCa metastasis	pS6 MEF inh	S16 F2sN tox	p53null 39C kill	p53null 32C tox	PMP22 txn prim	NLuc saturating	NLuc Km ctr	FLuc counter	S16 F2sN tox cnf	PMP22 txn cnf	others
O=S(=O)(c1ccc(Cl)cc1)N1CCC(c2ccncc2)CC1	.	.	.	.	.	.	/	/	/	/	/
COc1cccc(Cn2c(CNC(=O)c3cc([N+](=O)[O-])ccc3Cl)nc3cccnc32)c1	.	.	.	.	.	13µM	.	.	.	.	.
O=c1[nH]c(=O)n([C@H]2C[C@@H](O)[C@@H](CO)O2)cc1C(F)(F)F	.	/	/	/	/	/	/	/	/	/	/
COc1ccc(NC(=O)c2nnn(CC(=O)Nc3ccc(C)c(C)c3)c2N)cc1OC	.	.	.	.	.	.	/	/	/	/	/
COC(=O)c1ccccc1NC(=O)CSc1c2c(nc3ccc(Cl)cc13)CCCC2	.	.	.	.	.	17.8µM	.	.	.	?	?
Cc1ccc(OCC(=O)Nc2ccc3[nH]c(=O)sc3c2)cc1	.	.	.	.	.	15µM	.	.	.	.	?
CCCCCOc1ccc(/C=C/C(=O)Nc2sc(C(C)=O)c(C)c2C(=O)OCC)cc1OC	.	.	.	.	.	7.51µM	.	.	.	.	.
